Structures are written as SMILES.

The assay is described as follows: HepG2 cell viability effects, profiling panel, calcein-AM fluorescence, 48 h, basal (AID 1164). Note: test concentration not given here. Particulars: higher = more signal.
For `CC(=O)NCCCC[C@@H]1NC(=O)[C@@H]2C[C@H](C(=O)NCCCCCNC(=O)CS)[C@H](c3cccc(OCCO)c3)N2C1=O`, the z-score was -0.884.

On to `COc1ccccc1CN1C(=O)c2ccccc2[C@@]2(Cc3ccccc3N(CC(C)C)C2=O)[C@@H]1c1ccc(CO)cc1`, for which the z-score was -0.385.

With `CC(CO)N1C(=O)[C@@H]2C3C(=O)OCCC/C=C\[C@H]3OC23C=CCN(C(C)(C)C)C(=O)[C@@H]13` (stereo partly drawn), the z-score is 0.775.

As to `CC1(C)[C@@H]2CC(C(O)C3C=CC4C(=O)N(Cc5ccccc5)C(=O)C4N3n3cnnc3)=C[C@H]1C2` (stereo partly drawn), the z-score is 0.0607.

Turning to `O=C1C[C@@](C(=O)NC2CC2)(c2ccc([N+](=O)[O-])cc2)[C@@H](c2ccc(CO)cc2I)N1C1CCCCC1`, the z-score was 0.522.

Consider `NC(=O)NCC#Cc1ccc2c(c1)[C@]1(C(=O)N2)[C@H](C(=O)Nc2nc3ccccc3s2)[C@H]2C(=O)O[C@H](c3ccccc3)[C@H](c3ccccc3)N2[C@@H]1c1ccccc1OCCO`, for which the z-score is 0.374.

As for `O=C1c2ccccc2[C@](Cc2ccccc2I)(C(=O)NCC(F)(F)F)[C@H](c2ccc(CO)cc2)N1Cc1ccccc1Cl`, the z-score is 0.0068.

For the compound `CCC[C@@H]1C[C@@]1(CCC)[C@@H](NS(=O)(=O)c1cccc2cccnc12)c1ccc(Cl)cc1`, the z-score is 0.112.

With `CCCC[C@@H]1C[C@H]1[C@@H](NC(=O)c1ccco1)c1ccc(-c2ccccc2)cc1`, the z-score was -1.05.

On to `Cc1ccc(S[C@]2(C(=O)NCCCN(C)C)CC(=O)N(Cc3cc(C(F)(F)F)cc(C(F)(F)F)c3)[C@@H]2c2ccc(CO)cc2)cc1`, for which the z-score was -0.767.

On to `C=C[C@@H](COC(=O)OC(C)(C)C)N(Cc1ccc(OC)cc1)S(=O)(=O)c1ccc(Br)cc1`, for which the z-score is -0.002.

Turning to `COCCOC(=O)N1C(=O)[C@@]2(c3cc(C#CCC(C(=O)OC)C(=O)OC)ccc31)[C@H](C(=O)N1CCN(c3ncccn3)CC1)[C@H]1C(=O)O[C@H](c3ccccc3)[C@H](c3ccccc3)N1[C@@H]2c1ccccc1OCCO`, the z-score is -0.481.

Take `CN1C(=O)C2C=CC(C(O)c3ccccc3)N(N(c3ccccc3)c3ccccc3)C2C1=O` (stereo not drawn): the z-score was -0.373.

On to `COc1ccc([Si](C)(C)[C@H]2[C@H](CC(=O)N3Cc4ccccc4C[C@H]3CO)O[C@@]3(C(=O)N(Cc4cccc(N5CCC5=O)c4)c4ccccc43)[C@@H]2C)cc1`, for which the z-score was -0.616.

Regarding `C=CCC(OC(C)=O)[C@@H]1[C@@H](N(Cc2ccc(-c3cccc(C(F)(F)F)c3)o2)C(=O)c2ccc(C)cc2)c2cc(OCCCO)ccc2N1C(=O)Cc1ccc2ccccc2c1` (stereo partly drawn), the z-score is 0.544.

On to `Oc1ccc2cc[n+](Cc3sc4ccccc4c3Cl)cc2c1`, for which the z-score is -0.934.

As for `COC(=O)C(CC#Cc1ccc2c(c1)[C@]1(C(=O)N2)[C@H](c2ccc(OCCO)cc2)N2[C@H](c3ccccc3)[C@H](c3ccccc3)OC(=O)[C@H]2[C@@H]1C(=O)N1CCc2cc(OC)c(OC)cc2C1)C(=O)OC`, the z-score is 0.578.

Regarding `COc1ccc(CCNC(=O)[C@@]2(Sc3ccc(C)cc3)CC(=O)N(C(C)C)[C@@H]2c2ccc(CO)cc2I)cc1`, the z-score was 0.0217.

As for `CN(C)CCCC[C@@H]1NC(=O)[C@@H]2C[C@H](C(=O)NCCCCCCN)[C@H](c3cccc(OCCO)c3)N2C1=O`, the z-score is -1.21.

Consider `C=CCN1C(=O)[C@]2(O[C@H](CCn3cc([C@H](O)c4ccccc4)nn3)[C@@H]([Si](C)(C)c3ccc(OC)cc3)[C@@H]2C)c2ccccc21`, for which the z-score was -1.85.

For `COC(=O)C(CC#Cc1ccc2c(c1)[C@]1(C(=O)N2)[C@H](C(=O)Nc2nc3ccccc3s2)[C@H]2C(=O)O[C@H](c3ccccc3)[C@H](c3ccccc3)N2[C@@H]1c1ccc(O)cc1)C(=O)OC`, the z-score was 1.49.

Take `COc1cc2c(cc1O)C(c1cccs1)N(C)CC2` (stereo not drawn): the z-score is 0.448.

For the compound `C=CC[C@]1(C(=O)NCc2ccccc2)N=C(c2ccc(OCCCO)cc2)O[C@H]1c1ccccc1N=[N+]=[N-]`, the z-score was -0.0143.

Consider `O=C(c1ccccc1)N1Cc2ccccc2C[C@@]2(COC(c3ccc(OCCCO)cc3)=N2)C1=O`, for which the z-score is 0.81.

As to `C=C[C@H](C)[C@@H](OC(=O)Nc1ccc(OC)cc1)c1ccc(O)c2ccccc12`, the z-score was -1.54.

`CCC(CC)C(O)C1C=CC2C(=O)NC(=O)C2N1Nc1ccc(Cl)cc1Cl` (stereo not drawn): the z-score is -0.751.

Consider `COc1ccc(C#Cc2ccc3c(c2)[C@]2(C(=O)N3)[C@H](c3ccccc3OCCO)N3[C@H](c4ccccc4)[C@H](c4ccccc4)OC(=O)[C@H]3[C@@H]2C(=O)Nc2nc3ccccc3s2)cc1`, for which the z-score is -0.543.

Regarding `O=C(CS)NCCCCCCNC(=O)[C@@H]1C[C@@H]2C(=O)N[C@@H](Cc3ccccc3)C(=O)N2[C@@H]1c1cccc(OCCO)c1`, the z-score is 0.371.
